According to ChEMBL document CHEMBL1961873, “Compounds: GSK PKIS; Assays: Nanosyn kinase panel” (2012):

Key:
[1] = molecular target: Death-associated protein kinase 1 (Homo sapiens) (UniProt P53355); conditions: at 1 µM;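 further: each value is a mean inhibition figure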
[2] = molecular target: T1, Serine/threonine-protein kinase DCLK2 (Homo sapiens) (UniProt Q8N568); conditions: at 0.1 µM
T1 sequence (whole entry): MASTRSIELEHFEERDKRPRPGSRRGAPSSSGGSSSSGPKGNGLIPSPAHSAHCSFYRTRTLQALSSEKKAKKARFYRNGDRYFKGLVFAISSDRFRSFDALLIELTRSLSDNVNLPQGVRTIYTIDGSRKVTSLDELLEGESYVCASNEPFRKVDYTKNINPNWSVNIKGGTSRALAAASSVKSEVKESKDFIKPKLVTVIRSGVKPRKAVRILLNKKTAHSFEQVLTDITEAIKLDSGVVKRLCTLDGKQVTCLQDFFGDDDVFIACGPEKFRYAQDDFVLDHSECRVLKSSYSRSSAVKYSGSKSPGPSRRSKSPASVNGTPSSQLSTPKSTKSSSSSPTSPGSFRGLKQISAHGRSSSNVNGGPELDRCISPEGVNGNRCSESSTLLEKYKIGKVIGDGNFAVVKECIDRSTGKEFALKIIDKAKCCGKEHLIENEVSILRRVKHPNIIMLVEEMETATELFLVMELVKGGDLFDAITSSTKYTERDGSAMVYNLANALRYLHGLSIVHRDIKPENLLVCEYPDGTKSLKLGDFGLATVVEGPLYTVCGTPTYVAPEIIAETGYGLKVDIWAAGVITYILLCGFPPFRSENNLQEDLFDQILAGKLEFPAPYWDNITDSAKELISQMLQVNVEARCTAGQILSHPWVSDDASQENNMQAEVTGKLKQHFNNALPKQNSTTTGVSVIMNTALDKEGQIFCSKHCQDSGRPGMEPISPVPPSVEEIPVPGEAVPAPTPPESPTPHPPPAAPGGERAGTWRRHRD

[3] = molecular target: T1, Serine/threonine-protein kinase DCLK2 (Homo sapiens); conditions: at 1 µM
[4] = molecular target: MAP kinase-activated protein kinase 2 (Homo sapiens) (UniProt P49137); conditions: at 0.1 µM
[5] = molecular target: MAP kinase-activated protein kinase 2 (Homo sapiens) (UniProt P49137); conditions: at 1 µM
[6] = molecular target: MAP kinase-activated protein kinase 3 (Homo sapiens) (UniProt Q16644); conditions: at 0.1 µM
[7] = molecular target: MAP kinase-activated protein kinase 3 (Homo sapiens) (UniProt Q16644); conditions: at 1 µM
[8] = molecular target: Serine/threonine-protein kinase MARK1 (Homo sapiens) (UniProt Q9P0L2); conditions: at 0.1 µM
[9] = molecular target: Serine/threonine-protein kinase MARK1 (Homo sapiens) (UniProt Q9P0L2); conditions: at 1 µM
[10] = molecular target: MAP/microtubule affinity-regulating kinase 3 (Homo sapiens) (UniProt P27448); conditions: at 0.1 µM;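 further: mean percent inhibition of MARK3 kinase activity, measured within the GSK PKIS screening panel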
Chain of MAP/microtubule affinity-regulating kinase 3 (Homo sapiens) (P27448 whole entry, looked up): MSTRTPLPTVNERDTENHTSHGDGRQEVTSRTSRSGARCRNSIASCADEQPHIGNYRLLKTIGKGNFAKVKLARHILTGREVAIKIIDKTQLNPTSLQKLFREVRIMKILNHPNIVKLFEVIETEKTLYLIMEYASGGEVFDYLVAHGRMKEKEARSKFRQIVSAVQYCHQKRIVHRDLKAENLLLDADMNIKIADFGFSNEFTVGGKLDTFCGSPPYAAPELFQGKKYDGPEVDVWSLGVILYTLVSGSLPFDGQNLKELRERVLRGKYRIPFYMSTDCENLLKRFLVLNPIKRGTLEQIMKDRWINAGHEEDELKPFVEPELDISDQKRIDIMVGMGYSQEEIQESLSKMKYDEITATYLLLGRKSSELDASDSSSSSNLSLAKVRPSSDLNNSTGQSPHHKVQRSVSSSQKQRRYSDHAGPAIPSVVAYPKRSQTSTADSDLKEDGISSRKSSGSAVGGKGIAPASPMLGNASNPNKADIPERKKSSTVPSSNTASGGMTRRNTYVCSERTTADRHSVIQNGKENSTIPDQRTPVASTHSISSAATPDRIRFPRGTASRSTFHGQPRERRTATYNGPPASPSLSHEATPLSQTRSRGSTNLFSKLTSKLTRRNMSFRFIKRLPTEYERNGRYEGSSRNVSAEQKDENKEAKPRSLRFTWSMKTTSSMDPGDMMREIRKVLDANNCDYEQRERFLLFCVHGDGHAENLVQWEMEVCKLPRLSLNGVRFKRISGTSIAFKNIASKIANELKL

Chain of Death-associated protein kinase 1 (Homo sapiens) (P53355 whole entry, looked up): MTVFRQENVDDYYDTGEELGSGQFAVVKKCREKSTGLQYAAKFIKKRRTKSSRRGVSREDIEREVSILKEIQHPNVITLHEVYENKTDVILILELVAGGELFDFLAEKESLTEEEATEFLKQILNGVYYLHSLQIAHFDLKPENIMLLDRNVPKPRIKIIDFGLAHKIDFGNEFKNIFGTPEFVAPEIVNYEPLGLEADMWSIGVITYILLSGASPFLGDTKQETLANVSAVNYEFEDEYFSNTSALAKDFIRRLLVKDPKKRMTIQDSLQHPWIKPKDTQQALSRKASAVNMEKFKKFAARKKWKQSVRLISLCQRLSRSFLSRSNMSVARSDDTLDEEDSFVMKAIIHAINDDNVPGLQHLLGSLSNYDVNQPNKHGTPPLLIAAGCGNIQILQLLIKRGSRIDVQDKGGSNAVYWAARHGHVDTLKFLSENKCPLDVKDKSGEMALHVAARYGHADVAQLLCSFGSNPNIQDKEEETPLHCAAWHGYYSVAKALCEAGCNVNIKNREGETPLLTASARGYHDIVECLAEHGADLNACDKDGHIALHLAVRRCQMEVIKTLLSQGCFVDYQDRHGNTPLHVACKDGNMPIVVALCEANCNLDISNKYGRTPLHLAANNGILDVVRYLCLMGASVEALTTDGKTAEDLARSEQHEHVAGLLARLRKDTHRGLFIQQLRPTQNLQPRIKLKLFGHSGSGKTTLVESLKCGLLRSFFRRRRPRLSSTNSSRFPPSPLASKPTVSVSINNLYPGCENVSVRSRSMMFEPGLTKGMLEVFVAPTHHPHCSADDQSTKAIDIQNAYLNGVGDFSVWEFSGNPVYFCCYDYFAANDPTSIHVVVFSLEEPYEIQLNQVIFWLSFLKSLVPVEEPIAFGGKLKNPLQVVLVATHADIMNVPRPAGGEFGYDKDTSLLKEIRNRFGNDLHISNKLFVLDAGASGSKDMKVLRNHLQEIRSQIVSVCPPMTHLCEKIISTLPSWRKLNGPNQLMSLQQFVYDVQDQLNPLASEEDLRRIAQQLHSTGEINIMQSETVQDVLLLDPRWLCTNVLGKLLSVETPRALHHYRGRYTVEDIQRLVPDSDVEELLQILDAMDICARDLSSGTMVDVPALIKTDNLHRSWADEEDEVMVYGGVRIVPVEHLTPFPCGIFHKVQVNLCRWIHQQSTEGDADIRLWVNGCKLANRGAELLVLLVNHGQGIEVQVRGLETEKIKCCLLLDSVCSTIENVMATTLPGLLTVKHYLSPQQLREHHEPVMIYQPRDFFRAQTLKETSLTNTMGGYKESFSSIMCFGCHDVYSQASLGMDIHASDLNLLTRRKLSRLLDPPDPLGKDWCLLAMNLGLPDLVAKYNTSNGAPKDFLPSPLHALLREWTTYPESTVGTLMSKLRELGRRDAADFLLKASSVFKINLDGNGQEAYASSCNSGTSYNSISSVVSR
Chain of Serine/threonine-protein kinase MARK1 (Homo sapiens) (Q9P0L2 whole entry, looked up): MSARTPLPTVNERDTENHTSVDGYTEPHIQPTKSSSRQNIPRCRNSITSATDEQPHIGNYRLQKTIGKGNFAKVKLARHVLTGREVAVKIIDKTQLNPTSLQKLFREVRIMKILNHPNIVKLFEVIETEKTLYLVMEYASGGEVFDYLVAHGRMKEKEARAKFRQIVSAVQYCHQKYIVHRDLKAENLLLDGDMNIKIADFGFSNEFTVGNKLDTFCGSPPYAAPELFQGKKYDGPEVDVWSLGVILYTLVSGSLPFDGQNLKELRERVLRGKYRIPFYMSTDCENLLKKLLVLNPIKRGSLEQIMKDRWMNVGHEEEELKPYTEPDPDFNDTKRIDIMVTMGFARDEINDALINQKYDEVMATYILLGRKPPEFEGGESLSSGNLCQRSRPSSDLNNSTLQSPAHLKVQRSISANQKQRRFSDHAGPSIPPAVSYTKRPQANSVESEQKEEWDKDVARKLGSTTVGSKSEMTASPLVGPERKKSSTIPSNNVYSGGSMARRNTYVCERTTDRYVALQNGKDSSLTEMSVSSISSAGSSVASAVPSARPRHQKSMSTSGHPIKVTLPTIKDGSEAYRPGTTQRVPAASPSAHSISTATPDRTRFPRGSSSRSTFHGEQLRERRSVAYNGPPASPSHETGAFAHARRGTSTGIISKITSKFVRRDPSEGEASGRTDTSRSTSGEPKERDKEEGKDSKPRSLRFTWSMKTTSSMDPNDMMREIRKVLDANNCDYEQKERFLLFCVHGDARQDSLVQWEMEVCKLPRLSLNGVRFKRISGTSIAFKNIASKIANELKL
Chain of MAP kinase-activated protein kinase 3 (Homo sapiens) (Q16644 whole entry, looked up): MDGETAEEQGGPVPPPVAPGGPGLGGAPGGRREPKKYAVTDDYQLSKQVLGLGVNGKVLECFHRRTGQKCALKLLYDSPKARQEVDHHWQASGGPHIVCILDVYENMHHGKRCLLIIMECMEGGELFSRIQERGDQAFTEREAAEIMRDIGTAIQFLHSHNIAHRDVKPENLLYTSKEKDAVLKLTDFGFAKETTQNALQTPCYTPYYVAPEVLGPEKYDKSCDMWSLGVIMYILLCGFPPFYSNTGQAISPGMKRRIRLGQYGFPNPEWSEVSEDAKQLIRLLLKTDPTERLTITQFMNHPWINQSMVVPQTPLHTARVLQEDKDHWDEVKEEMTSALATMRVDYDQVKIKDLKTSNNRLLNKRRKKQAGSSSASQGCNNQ
Chain of MAP kinase-activated protein kinase 2 (Homo sapiens) (P49137 whole entry, looked up): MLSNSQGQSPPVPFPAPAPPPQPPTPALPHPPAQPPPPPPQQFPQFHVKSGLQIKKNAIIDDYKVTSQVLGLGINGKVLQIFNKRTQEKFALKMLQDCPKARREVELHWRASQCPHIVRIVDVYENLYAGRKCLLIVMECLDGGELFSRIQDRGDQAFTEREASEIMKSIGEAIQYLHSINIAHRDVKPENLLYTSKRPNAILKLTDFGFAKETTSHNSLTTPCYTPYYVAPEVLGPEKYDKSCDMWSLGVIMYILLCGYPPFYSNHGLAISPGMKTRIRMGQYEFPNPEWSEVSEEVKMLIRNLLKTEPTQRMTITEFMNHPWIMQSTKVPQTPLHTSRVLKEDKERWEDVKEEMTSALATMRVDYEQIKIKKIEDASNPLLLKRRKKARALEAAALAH

| Compound | inhibition [1] | inhibition [2] | inhibition [3] | inhibition [4] | inhibition [5] | inhibition [6] | inhibition [7] | inhibition [8] | inhibition [9] | inhibition [10] |
| --- | --- | --- | --- | --- | --- | --- | --- | --- | --- | --- |
| ON=C1CCc2cc(-c3nc(C4CCNCC4)[nH]c3-c3ccncc3)ccc21 | 1.92% | 2.56% | -0.17% | -0.64% | -0.71% | 8.04% | 26.9% | 0.47% | 1.75% | 0.82% |
| CC(C)c1ccc(Nc2nccc(-c3cnn4ncccc34)n2)cc1 | -2.33% | 0.5% | -1.7% | 0.86% | 0.39% | 3.55% | 6.14% | 0.51% | 4.24% | 2.56% |
| COc1cc2ncnc(Nc3ccc(C)c(O)c3)c2cc1OC | 6.25% | 2.8% | 0.34% | 3.52% | 3.42% | 5.93% | 7.13% | 4.14% | 7.86% | 4.06% |
| Cc1ccc(NC(=O)CC2CC2)cc1-c1ccc(C(=O)NCC2CC2)cc1 | 12.4% | 1.13% | 0.51% | 4.17% | 4.27% | 18.4% | 33.5% | 2.05% | 2.04% | 2.42% |
| N#Cc1cccc(Nc2nccc(-c3cnn4ncccc34)n2)c1 | 3.93% | 2.04% | 0.56% | 2.34% | 1.6% | 2.17% | 5% | 6.5% | 15.2% | 2.34% |
| Cc1cc(O)cc(C)c1/C=C/c1cncc(C(=O)N(C)C)c1 | 5.28% | 3.47% | 0.19% | 0.52% | 0.82% | 0.87% | 1.23% | 1.15% | 1.29% | 2.67% |
| Cc1ccc(Nc2ccnc(Nc3cccc(C(N)=O)c3)n2)cc1O | 0.43% | -4.04% | 0.3% | 1.02% | 0.74% | 3.05% | 7.65% | 2.3% | 6.45% | 4.15% |
| CCOc1nccc2c1nc(-c1nonc1N)n2CC | 3.18% | 0.43% | 1.18% | 2.38% | 2.83% | 3.14% | 2.96% | 2.58% | 9.64% | 1.53% |
| CN(C)C(=O)O[C@H]1CN[C@H](C#Cc2cc3ncnc(Nc4ccc(OCc5cccc(F)c5)c(Cl)c4)c3s2)C1 | 2.24% | -0.33% | 2.04% | 1.5% | 0.84% | 2.84% | 2.58% | 2.51% | 2.11% | 2.14% |
| NS(=O)(=O)c1ccc(N/N=C2\C(=O)Nc3ccc(Cl)cc32)cc1 | -3.71% | 0.73% | 1% | -0.88% | -0.73% | -2.03% | -2.76% | 3.26% | 11.4% | 4.4% |
| C[C@@H](Oc1cc(-n2cnc3ccc(OC[C@@H](O)CO)cc32)sc1C(N)=O)c1ccccc1Cl | -5.26% | 0.92% | -6.84% | -0.75% | -0.94% | -0.21% | -0.73% | 0.87% | 5.71% | 0.4% |
| Cc1cc(Cl)cc2c1NC(=O)C2=NNc1ccc(S(N)(=O)=O)cc1 | 3.49% | 1.05% | 6.07% | 1.56% | 1.44% | 0.78% | 2.25% | 2.46% | 4.87% | 3.64% |
| NS(=O)(=O)c1ccc(Nc2cc(-c3cccc(O)c3)n[nH]2)cc1 | 8.63% | 0.84% | 0.2% | 1.88% | 2.79% | 4.03% | 4.03% | 5.12% | 11.5% | 5.96% |
| Nc1ccc(C#Cc2cncnc2Nc2ccc(OCc3cccc(F)c3)c(Cl)c2)cc1 | 1.54% | -0.36% | -0.03% | 2.17% | 0.48% | 4.18% | 4.4% | 2.19% | 3.58% | 2.93% |
| COc1cc2ncnc(Nc3ccc4c(cnn4Cc4ccccc4)c3)c2cc1OC | 8.23% | -1.15% | 0.67% | 2.78% | 4.35% | 6.95% | 9.14% | 1.12% | 3.17% | 0.1% |
| COC(=O)Nc1nc2cc(Oc3ccc(NC(=O)Nc4cccc(Br)c4)cc3)ccc2[nH]1 | 2.38% | -0.32% | 4.24% | 1.26% | 1.19% | 4.95% | 6.43% | 1.41% | 1.86% | 3.56% |
| CC(C)c1ccc2c(c1)NC(=O)/C2=N/Nc1ccc(S(N)(=O)=O)cc1 | -1.66% | -1.85% | -0.66% | -1.01% | -0.9% | -0.68% | -1.45% | -0.84% | 0.9% | -3.67% |
